Measured values from the supplement of paper PMC11732987, “Enantioselective OTUD7B fragment discovery through chemoproteomics screening and high-throughput optimisation” (Communications Chemistry, 2025).

Legend:
Assay in all cases: log2 ratio of Biotin-Ahx-Ub-VS probe labelling (fragment/DMSO); higher = less target engagement (more negative = stronger competition), active = hit call of the paper (q ≤ 0.05, log2 ratio ≤ -1)
Details in all cases: compound concentration: 200 uM; treatment time: 3 h
USP19 = target: T1, USP19 (UniProt O94966)
T1 sequence (whole entry): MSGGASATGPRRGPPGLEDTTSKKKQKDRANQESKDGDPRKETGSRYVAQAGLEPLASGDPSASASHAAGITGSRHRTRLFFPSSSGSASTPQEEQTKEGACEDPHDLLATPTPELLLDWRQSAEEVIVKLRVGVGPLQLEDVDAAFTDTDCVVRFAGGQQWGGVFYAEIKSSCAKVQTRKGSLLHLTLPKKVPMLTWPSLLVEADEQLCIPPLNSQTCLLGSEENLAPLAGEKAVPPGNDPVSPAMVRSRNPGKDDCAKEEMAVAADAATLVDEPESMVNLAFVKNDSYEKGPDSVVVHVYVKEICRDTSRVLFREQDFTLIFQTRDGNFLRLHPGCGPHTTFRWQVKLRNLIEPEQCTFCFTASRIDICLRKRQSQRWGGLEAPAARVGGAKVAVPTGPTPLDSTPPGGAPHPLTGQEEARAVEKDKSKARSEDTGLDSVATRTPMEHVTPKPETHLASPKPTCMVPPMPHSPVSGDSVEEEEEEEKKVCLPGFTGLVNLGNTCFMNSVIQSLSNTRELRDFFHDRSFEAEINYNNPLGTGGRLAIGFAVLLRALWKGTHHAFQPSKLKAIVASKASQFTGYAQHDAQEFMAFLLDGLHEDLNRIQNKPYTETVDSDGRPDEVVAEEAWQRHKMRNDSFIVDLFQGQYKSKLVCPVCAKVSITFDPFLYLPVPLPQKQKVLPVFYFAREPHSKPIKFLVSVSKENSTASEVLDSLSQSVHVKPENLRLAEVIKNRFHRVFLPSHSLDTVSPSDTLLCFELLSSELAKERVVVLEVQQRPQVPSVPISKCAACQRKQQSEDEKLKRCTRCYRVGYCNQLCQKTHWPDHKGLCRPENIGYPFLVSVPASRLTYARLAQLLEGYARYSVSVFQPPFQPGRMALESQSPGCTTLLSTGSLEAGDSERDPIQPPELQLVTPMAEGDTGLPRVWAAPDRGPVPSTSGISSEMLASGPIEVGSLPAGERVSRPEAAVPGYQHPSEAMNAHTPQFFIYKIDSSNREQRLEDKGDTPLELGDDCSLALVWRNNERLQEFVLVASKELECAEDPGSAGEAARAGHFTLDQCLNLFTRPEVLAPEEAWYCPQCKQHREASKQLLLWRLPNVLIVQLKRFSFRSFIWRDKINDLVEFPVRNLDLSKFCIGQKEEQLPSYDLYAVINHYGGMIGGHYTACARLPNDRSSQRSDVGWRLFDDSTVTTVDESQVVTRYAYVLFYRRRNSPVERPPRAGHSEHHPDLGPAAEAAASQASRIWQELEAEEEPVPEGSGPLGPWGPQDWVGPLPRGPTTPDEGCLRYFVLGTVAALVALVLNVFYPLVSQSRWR
Outline: (§1)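 Average log2 ratios of fragment over vehicle were obtained by unpaired t-test from global-median-normalised Spectronaut label-free quantities. Proteins with ≥2 unique peptides were included. HEK293T lysate (495 µg per sample) was treated in triplicate with fragment at 200 µM or vehicle for 3 h, then with Biotin-Ahx-Ub-VS at 0.5 µM final for 1 h, and labelled DUBs were NeutrAvidin-enriched and run by diaPASEF LC-MS/MS.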

USP22 = target: T2, USP22 (UniProt Q9UPT9)
T2 sequence (whole entry): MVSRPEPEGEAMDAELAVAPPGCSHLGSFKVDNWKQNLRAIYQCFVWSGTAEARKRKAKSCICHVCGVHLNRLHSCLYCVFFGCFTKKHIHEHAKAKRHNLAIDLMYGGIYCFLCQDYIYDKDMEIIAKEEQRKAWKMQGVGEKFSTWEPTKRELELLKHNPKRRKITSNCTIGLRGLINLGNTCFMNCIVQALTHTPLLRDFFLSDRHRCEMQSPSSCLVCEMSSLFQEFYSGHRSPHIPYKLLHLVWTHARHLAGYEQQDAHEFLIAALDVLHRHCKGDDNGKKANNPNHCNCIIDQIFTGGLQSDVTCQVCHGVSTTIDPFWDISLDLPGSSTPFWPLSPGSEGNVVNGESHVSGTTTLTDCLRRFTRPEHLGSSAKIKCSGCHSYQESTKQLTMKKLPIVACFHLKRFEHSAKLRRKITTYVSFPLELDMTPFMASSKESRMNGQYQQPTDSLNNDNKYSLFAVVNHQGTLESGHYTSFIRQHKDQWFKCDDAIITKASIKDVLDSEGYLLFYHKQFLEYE
Outline: as §1

USP24 = USP24 (UniProt Q9UPU5)
USP24, sequence (Q9UPU5 whole entry): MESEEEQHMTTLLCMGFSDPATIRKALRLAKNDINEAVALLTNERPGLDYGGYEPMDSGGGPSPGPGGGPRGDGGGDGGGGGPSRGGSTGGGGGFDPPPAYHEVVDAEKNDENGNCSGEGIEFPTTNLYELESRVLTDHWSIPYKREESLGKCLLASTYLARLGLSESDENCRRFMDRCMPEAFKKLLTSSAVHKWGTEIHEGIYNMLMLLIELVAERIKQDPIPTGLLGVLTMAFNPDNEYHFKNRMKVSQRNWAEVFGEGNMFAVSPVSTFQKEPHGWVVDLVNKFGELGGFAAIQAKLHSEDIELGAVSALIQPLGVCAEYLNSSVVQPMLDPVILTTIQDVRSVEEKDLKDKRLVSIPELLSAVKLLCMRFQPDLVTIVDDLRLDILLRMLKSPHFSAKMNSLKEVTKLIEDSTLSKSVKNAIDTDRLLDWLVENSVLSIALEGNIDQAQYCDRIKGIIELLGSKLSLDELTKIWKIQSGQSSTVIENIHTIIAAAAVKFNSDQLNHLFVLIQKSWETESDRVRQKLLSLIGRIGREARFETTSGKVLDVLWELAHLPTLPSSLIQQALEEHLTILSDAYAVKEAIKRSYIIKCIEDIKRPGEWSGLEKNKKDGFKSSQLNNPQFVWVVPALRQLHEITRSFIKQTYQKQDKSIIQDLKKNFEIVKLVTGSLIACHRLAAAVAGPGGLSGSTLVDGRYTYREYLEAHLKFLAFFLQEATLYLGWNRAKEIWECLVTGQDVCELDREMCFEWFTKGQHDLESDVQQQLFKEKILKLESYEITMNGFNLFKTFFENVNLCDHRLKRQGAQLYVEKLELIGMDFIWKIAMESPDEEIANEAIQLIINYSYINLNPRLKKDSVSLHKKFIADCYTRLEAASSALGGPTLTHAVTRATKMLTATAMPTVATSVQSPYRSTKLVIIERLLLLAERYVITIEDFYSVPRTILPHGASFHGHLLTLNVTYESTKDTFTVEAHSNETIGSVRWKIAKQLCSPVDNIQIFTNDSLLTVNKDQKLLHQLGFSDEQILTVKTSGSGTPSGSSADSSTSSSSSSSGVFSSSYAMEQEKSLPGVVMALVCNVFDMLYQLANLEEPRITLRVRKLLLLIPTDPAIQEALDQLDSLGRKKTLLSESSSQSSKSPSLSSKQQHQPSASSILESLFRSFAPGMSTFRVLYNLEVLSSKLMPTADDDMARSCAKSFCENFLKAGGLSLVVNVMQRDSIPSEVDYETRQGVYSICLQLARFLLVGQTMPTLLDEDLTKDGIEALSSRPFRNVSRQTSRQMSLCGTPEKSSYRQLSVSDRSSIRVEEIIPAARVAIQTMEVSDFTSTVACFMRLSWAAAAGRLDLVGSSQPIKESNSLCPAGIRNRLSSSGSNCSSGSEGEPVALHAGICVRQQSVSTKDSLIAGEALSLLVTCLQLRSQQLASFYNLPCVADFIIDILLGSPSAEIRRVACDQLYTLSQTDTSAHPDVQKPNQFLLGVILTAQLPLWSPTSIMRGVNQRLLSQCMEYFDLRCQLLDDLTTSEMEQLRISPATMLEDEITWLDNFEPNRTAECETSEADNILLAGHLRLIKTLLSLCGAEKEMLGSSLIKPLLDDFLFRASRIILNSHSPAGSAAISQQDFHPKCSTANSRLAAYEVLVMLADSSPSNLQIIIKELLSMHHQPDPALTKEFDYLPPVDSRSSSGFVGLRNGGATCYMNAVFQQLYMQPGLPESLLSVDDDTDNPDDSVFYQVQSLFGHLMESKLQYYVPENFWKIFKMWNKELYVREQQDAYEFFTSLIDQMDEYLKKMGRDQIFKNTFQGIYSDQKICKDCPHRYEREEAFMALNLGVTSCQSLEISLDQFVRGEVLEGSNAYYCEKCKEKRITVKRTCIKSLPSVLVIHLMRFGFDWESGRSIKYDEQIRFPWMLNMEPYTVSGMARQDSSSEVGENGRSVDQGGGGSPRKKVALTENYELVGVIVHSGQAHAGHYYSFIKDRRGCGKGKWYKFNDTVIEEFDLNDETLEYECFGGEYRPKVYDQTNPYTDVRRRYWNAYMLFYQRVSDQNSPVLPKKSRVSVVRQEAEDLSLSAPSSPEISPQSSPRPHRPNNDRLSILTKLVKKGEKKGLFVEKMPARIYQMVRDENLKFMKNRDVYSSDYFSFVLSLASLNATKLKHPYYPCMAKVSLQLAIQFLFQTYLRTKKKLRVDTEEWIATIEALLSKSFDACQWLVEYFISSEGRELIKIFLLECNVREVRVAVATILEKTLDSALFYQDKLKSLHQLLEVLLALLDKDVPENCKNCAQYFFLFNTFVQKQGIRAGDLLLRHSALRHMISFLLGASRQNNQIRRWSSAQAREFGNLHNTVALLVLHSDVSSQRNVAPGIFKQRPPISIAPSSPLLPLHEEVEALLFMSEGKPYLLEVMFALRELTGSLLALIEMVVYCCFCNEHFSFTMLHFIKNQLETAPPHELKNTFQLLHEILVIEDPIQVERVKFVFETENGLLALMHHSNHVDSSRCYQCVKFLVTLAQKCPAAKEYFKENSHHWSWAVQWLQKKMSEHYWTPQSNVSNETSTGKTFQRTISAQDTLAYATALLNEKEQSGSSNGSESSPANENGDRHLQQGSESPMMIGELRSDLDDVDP
Outline: as §1

USP25 = target: T3, USP25 (UniProt Q9UHP3)
T3 sequence (whole entry): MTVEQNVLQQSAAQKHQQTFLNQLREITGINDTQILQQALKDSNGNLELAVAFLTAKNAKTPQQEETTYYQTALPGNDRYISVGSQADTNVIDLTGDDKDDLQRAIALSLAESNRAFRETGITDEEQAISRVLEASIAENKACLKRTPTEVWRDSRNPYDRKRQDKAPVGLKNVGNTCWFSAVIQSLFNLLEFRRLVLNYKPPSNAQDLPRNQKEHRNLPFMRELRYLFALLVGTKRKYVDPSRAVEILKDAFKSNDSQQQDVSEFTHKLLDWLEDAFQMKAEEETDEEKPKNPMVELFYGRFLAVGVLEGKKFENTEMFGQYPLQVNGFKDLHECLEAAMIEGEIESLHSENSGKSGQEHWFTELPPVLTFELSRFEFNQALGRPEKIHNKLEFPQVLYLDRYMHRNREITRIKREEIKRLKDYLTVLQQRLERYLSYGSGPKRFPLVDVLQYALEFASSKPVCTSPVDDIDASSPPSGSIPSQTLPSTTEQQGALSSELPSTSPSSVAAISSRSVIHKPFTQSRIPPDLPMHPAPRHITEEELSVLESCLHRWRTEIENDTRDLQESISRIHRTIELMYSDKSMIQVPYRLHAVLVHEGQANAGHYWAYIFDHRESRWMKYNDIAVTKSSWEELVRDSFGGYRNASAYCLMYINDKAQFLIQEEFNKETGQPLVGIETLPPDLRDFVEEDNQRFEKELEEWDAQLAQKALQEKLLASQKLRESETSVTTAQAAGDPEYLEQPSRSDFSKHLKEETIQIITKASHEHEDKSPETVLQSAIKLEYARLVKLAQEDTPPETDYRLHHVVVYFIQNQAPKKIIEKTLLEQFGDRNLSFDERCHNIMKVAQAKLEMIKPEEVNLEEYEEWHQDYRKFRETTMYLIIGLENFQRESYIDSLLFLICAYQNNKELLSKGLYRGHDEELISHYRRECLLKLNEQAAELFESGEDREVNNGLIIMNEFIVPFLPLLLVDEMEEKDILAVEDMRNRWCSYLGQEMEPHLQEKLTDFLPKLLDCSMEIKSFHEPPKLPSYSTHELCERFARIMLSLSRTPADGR
Outline: as §1

USP28 = target: T4, USP28 (UniProt Q96RU2)
T4 sequence (whole entry): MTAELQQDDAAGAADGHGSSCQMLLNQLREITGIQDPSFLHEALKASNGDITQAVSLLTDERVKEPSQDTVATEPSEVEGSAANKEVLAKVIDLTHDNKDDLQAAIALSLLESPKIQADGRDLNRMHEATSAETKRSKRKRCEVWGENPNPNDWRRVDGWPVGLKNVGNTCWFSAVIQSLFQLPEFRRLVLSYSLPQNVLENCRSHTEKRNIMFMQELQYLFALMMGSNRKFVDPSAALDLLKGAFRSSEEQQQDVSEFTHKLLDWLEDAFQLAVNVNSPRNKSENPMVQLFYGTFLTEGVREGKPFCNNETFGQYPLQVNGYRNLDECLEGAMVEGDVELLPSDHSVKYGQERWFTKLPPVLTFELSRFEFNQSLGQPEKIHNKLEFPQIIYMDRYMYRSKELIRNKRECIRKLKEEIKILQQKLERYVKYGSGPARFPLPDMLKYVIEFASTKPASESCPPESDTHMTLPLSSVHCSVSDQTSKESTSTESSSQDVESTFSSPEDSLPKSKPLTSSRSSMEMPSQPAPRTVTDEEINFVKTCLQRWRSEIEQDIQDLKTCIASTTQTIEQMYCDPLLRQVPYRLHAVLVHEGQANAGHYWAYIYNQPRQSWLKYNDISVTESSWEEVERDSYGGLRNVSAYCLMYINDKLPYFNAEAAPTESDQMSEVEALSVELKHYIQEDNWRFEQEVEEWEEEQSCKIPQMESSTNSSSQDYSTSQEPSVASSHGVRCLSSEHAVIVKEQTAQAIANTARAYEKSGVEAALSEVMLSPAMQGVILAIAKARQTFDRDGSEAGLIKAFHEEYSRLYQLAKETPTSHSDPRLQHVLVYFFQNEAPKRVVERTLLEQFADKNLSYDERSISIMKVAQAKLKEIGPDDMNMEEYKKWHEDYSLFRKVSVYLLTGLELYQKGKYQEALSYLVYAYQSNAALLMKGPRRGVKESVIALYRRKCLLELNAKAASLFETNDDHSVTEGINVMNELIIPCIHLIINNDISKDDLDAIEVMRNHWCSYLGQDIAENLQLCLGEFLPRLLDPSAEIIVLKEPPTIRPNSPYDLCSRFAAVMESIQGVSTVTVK
Outline: as §1

Measured: log2 ratio of Biotin-Ahx-Ub-VS probe labelling

CS(=O)(=O)N1CCCN(C(=O)CCl)CC1
inactive: USP19 -0.0881 | USP22 0.0754 | USP24 -0.0413 | USP25 -0.243 | USP28 -0.549
